# Screening data from PubChem.
# SARS PLpro yeast – inhibitors of SARS-CoV papain-like protease in yeast | S. cerevisiae expressing SARS-CoV PLpro, growth rescue | Potency, µM (top dose mostly 32.9 µM), for the others: top-dose activity, positive = growth rescue, actives largely listed as activators | 330,000 tested, 0.19% active | AID 485353; calls by dose curve; also: potency is read from the fitted curve at half-maximal effect; 0% is about no effect; nearly all actives have a fitted effect of over 55% in size
# AMA1 RON2 block – disrupts binding of P. falciparum AMA1 to RON2. AlphaScreen AMA1-biotinylated RON2 peptide binding. 360,000 tested, 0.2% active. Potency, µM (series often up to 58.2 µM), inactives show top-dose activity change, negative = inhibition, usual class: inhibitors;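 also: potency is read from the fitted curve at half-maximal effect; 0% = vehicle wells and -100% = peptide control; nearly all actives have a fitted effect of over 45% in size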
#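 AMA1 (3D7) with his tag at 25 nM final met compounds first, then biotinylated RON2 peptide at 25 nM; detection used donor plus acceptor beads, 10 µg/mL apiece, read by AlphaScreen after 30 min at room temperature.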
# Shiga inhibitor – blocks Shiga toxin action in Vero cells; Vero cells, Shiga toxin protein synthesis inhibition reporter; inhibition, % at 38.7 µM; 290,000 tested, 9.2% active; AID 2315; in the data active = inhibition mostly above about 28%, no sharp cut-off; inactive = mostly below about 43%; also: 0% is about no effect
# Pf growth 48h – inhibits P. falciparum growth in the first generation, 48 h | P. falciparum luciferase growth in erythrocytes, 48 h | Potency, µM (doses to about 28.7 µM), for the others: at the highest dose activity change, negative = inhibition, actives largely listed as inhibitors | AID 504832 | 310,000 tested, 5.9% active; also: potency is read from the fitted curve at half-maximal effect; % is scaled to controls: 0 for no effect and ±100 for the full control effect
#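 Erythrocytes infected with P. falciparum carrying an integrated firefly luciferase reporter (2% hematocrit, 0.1% parasitemia final) were exposed to compounds in RPMI 1640 with 0.5% Albumax at 37 C, 5% CO2. Growth inhibition was scored as reduced luminescence.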
# Cycloheximide cs – counter-screen for Shiga toxin inhibitors: cycloheximide protein synthesis inhibition; cell reporter, cycloheximide protein synthesis inhibition counterscreen; max response, %; AID 2314; 300,000 tested, 12% active; in the data active = max response mostly above about 13%, no sharp cut-off; inactive = mostly below about 14%; also: read at 38.3 µM for the half of the compounds with a filed dose; 0% is about no effect
# Pf growth 96h – inhibits malaria parasite growth, 96 h; P. falciparum luciferase reporter growth, 96 h; 320,000 tested, 6.9% active; Potency, µM (series often up to 28.7 µM), for inactives: at the highest dose activity change, negative = inhibition, hits mostly inhibitors; also: potency is read from the fitted curve at half-maximal effect; % is scaled to controls: 0 for no effect and ±100 for the full control effect
#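 Plates of compound plus infected erythrocytes (2% hematocrit, 0.05% parasitemia final) incubate 96 hours, 37 C, 5% CO2. Detection reagent added; reduced luminescence from the parasites' luciferase reporter flags inhibition.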
# The depositor's hits bear a star; i = inactive; ? = inconclusive; . = no result shown; [ ] = another dose, or the depositor's remark. In the library only some 19% were active in any assay of this set; here they are far more common. Unless noted, calls follow the shape of the dose curve; as a rule, active = well fitted curve in the direction sought with a large enough effect; inconclusive = small, poorly fitted or top-dose-only effect, or another doubt; inactive = no such curve, though single readings can be large; an effect the other way counts as inactive or inconclusive.
SMILES,SARS PLpro yeast,AMA1 RON2 block,Shiga inhibitor,Pf growth 48h,Cycloheximide cs,Pf growth 96h
CCc1c(C)sc(NC(=O)Cc2ccccc2C)c1C(=O)N1CCOCC1,-5.2%,-13.1%,18.1,44.8%,-2.6,28.9%
COc1ccc(CC(=O)Nc2nc(-c3ccc(F)c(F)c3)cs2)cc1,2.6%,-0.7%,-9.1,-11.1%,-6.7,-0.9%
N/C(=N\OC(=O)c1ccccc1Cl)c1ccccc1,6.1%,23.2%,70.0*,129.0%,35.1*,85.5%
Cc1ccc(C(=O)NCC2CCCN2S(=O)(=O)c2ccc(C)cc2)cc1 (stereo not drawn),1.6%,16.3%,.,?,.,10.4µM*
CC(C)c1cc(C(=O)Nc2cc(Br)ccc2O)no1,-2.7%,13.7%,119.7*,?,35.8*,.
Cc1ccc(SCC(=O)N2CCc3ccccc32)cc1,3.9%,5.5%,52.6*,77.2%,45.9*,?
CC(C)NC(=O)CN1CCN(C(=O)c2ccc3oc(CCCc4ccccc4)nc3c2)CC1,-0.9%,-1.7%,27.8,-29.4%,19.6*,20.6%
Cc1cc(C(=O)NNc2ccccc2F)no1,-2.0%,-0.9%,4.2,?,-2.2,10.8%
Cc1ccc(NC(=O)c2ccc3c(c2)C(=O)N(CC2CCCO2)C3=O)cc1C (stereo not drawn),-0.6%,-5.7%,67.3*,35.0%,44.9*,-28.7%
C/C=C/C(=O)N1CC2(CC(c3cccc(NC(=O)COc4ccc(Cl)cc4)c3)=NO2)C[C@@H]1C(N)=O (stereo partly drawn),2.1%,-0.7%,13.9,13.1µM*,4.0,5.22µM*
Cn1c(SCC(=O)Nc2ccccc2[N+](=O)[O-])nnc1C(F)(F)F,1.8%,7.4%,-4.6,?,-2.3,?
CSc1ccccc1OCc1cc(C(=O)N(C)CCn2nc(C)cc2C)no1,-3.1%,2.3%,29.7*,-15.2%,31.2*,-29.3%
COc1ccc(-n2nnc3c(SCC(=O)Nc4ccccc4F)ncnc32)cc1,0.1%,18.8%,12.1,32.8%,-5.7,37.8%
COc1cc(C)ccc1OCCOCCOc1ccccc1Br,-4.8%,85.9%,27.0,-1.0%,-3.5,2.62µM*
Cc1onc(-c2ccccc2Cl)c1C(=O)Oc1cccc2cccnc12,-3.1%,108.1%,35.9,?,16.6,23.8%
COc1ccc(/C=C/C(=O)c2ccccc2O)cc1CN1CCOCC1,2.3%,-25.8%,-16.9,.,-1.2,10.4µM*
CC(=O)N1CCN(C(=O)COC(=O)c2ccc(S(C)(=O)=O)cc2)CC1,2.4%,12.5%,.,.,.,.
CC(C)Oc1ccc(C(CC(=O)O)NC(=O)c2cccs2)cc1 (stereo not drawn),-2.7%,-13.0%,-18.9,-5.7%,-2.3,.
COc1ccc(CCNC(=O)N2c3ccccc3Sc3ccccc32)cc1,.,17.2%,.,.,.,.
Clc1cccc(Cl)c1CSc1nnc(-c2sccc2-n2cccc2)o1,-9.5%,18.2%,95.4*,?,19.8*,?
CCCCn1c(N)c(N(CCOC)C(=O)C2CCN(S(=O)(=O)c3ccc(C)cc3C)CC2)c(=O)[nH]c1=O,1.3%,-21.1%,.,13.1µM*,.,?
CC(SC1=NCCN1S(=O)(=O)c1ccccc1)c1ccccc1 (stereo not drawn),-2.6%,3.6%,-4.5,-22.9%,0.9,13.1µM*
Cc1cc(C(=O)Nc2ccccc2C(F)(F)F)no1,-0.5%,-14.4%,16.8,1.7%,11.1,10.4µM*
NS(=O)(=O)c1ccc(Nc2nc(-c3ccc(O)cc3O)cs2)cc1,8.4%,8.6%,-16.2,.,-1.9,30.0%
Cc1cccc(OCc2nnc(SCC(=O)N3c4ccccc4CCc4ccccc43)o2)c1,0.3%,-1.1%,-8.2,10.4µM*,3.5,?
SMILES,SARS PLpro yeast,AMA1 RON2 block,Shiga inhibitor,Pf growth 48h,Cycloheximide cs,Pf growth 96h
CCCNC(=O)CCCN1C(=O)c2ccccc2Sc2ncccc21,1.7%,15.4%,-4.2,-8.2%,3.7,?
CCC1CCCCN1CCCNC(=O)c1ccc(N2CCCC2=O)cc1 (stereo not drawn),2.5%,10.9%,1.2,-7.5%,0.9,7.1%
Cc1cc([N+](=O)[O-])nn1CC(=O)N/N=C/c1ccccc1F,0.7%,5.0%,11.1,-10.6%,-1.4,5.1%
O=C(CN1C(=O)COc2ccccc21)Nc1ccc2c(c1)OCCO2,-0.8%,-1.9%,31.7,15.7%,11.9,?
O=C(O)C=C1CCN(c2ncc(C(F)(F)F)cc2Cl)CC1,-7.3%,-7.2%,33.9,36.7%,26.2*,?
O=C(COc1ccccc1)NC(=S)Nc1cccc(NC(=O)c2ccccc2Cl)c1,-19.8%,-0.5%,18.0,10.6%,11.1,236.1%
C=CCNC(=O)c1ccc2c(=O)n(Cc3ccccc3OC)c(=S)[nH]c2c1,-1.9%,13.8%,-5.6,3.29µM*,8.6,22.3%
O=C(CCNC(=O)c1ccc(Cl)cc1)NCC(c1ccco1)N1CCCC1 (stereo not drawn),0.7%,14.4%,.,11.7µM*,.,?
Fc1cccc(Cl)c1CSc1nnc(-c2ccncc2)o1,-1.6%,11.6%,56.6*,81.9%,35.9*,84.5%
COc1ccc(-c2[nH]c(-c3ccc(C)cc3)nc2SCC(=O)NCc2ccco2)cc1OC,-2.6%,2.1%,2.2,.,3.9,26.2%
COc1ccc(N(C)S(=O)(=O)c2cccc(C(=O)OCC(=O)Nc3cc(C)ccc3OC)c2)cc1,.,-4.6%,.,.,.,.
O=[N+]([O-])c1cc(CN2CCN(c3cccc(C(F)(F)F)c3)CC2)c2cccnc2c1O,-21.4%,-82.0%,-11.5,0.828µM*,-6.9,?
CCOC(=O)Cc1cc(=O)c2cc(C)ccc2[nH]1,2.2%,5.9%,-7.6,?,-4.0,?
Cc1ccc(S(=O)(=O)NC(C(=O)N2CCOCCOCCOCC2)c2ccccc2)cc1 (stereo not drawn),0.3%,8.3%,-2.5,1.6%,-4.4,-12.8%
COc1ccc(CCNC(=O)CCn2cccc2)cc1OC,4.7%,-13.7%,-4.6,7.0%,-2.8,32.3%
Clc1ccc(CN=C2Nc3ccccc3CS2)cc1,-4.3%,2.1%,64.1*,209.1%,33.7*,i
Cc1nnc(SCC(=O)NC(=O)Nc2ccc3c(c2)OCCO3)n1N,-1.0%,12.9%,50.4*,15.5%,39.1*,-4.6%
O=C(NCCNS(=O)(=O)c1ccccc1Cl)c1cc(OCC(F)(F)F)ccc1OCC(F)(F)F,-5.0%,42.5%,-9.2,?,-4.9,11.7µM*
CSc1cccc(N2C(=O)C3CCCN3C2=S)c1 (stereo not drawn),2.9%,-23.9%,-9.2,?,0.9,-2.1%
COc1cccc(NC(=O)c2ccccc2-c2nc(-c3ccc(Cl)cc3)no2)c1,-1.1%,3.3%,62.4*,?,59.1*,?
C[C@H]1CN([C@@H](C)CO)C(=O)CCCn2nncc2CO[C@@H]1CN(C)C(=O)c1ccc2ccn(C)c2c1,.,-5.6%,.,.,.,.
Cc1ccccc1NC(=O)Cc1nc(COC(=O)CCc2ccccc2)cs1,-2.0%,10.5%,.,-29.9%,.,11.6%
Cc1ccc(-c2nn(-c3ccccc3)cc2/C=N/NC(=O)c2ccc(Br)o2)cc1,-2.3%,12.6%,35.9*,?,24.1*,?
CCCCC(=O)Nc1cc2nn(-c3ccc(OC)cc3)nc2cc1C,7.8%,-2.3%,-5.2,.,9.9,57.9%
COCCN(C(=O)CSc1nnc(C)n1-c1ccccc1)c1c(N)n(Cc2ccccc2)c(=O)[nH]c1=O,14.6%,44.1%,-5.4,2.4%,-6.5,-23.1%
